# Several values for one entry are separate records, joined by “and”; a condition that tells them apart may be missing. Equal values may be shown once. For part of these data: Entries with a potency or affinity are not part of this list. Records with an inconclusive call do not appear. Activity calls are given as the source filed them. Unless noted, no rule for the calls is given here.
# Assays:
# [1] = resazurin metabolic signal in HepG2 cells – cell-based, resazurin fluorescence, 24 h, PK04 Diversity Set, profiling panel (AID 1172); details: HepG2 viability, higher = more signal
# [2] = budding yeast growth changes without added modifier – OD600, strain BY4716, 24 h, basal condition, primary screen (AID 1173); details: S. cerevisiae BY4716 growth, OD600, 24 h; higher = more signal, called active from +8 up or from −8 down unless noted
# [3] = viability profiling in MM1S myeloma cells – cell-based, resazurin fluorescence, basal, 24 h, PK04 Diversity Set, profiling panel (AID 1174); details: higher = more signal, called active from +8 up or from −8 down unless noted;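 also: MM1S multiple myeloma cell line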
# [4] = biological target: Dihydroorotate dehydrogenase (quinone), mitochondrial (Plasmodium falciparum (isolate 3D7)) (UniProt Q08210); test: inhibition of P. falciparum DHODH – biochemical, C-terminal His tag, absorbance 600 nm, primary screen (AID 1175); details: PfDHODH enzyme, DCIP absorbance 600 nm; higher = more signal, called active from +8 up or from −8 down unless noted;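 also: recombinant parasite enzyme with a five histidine tag at its C terminus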
# [5] = inhibition of PAO1 biofilm formation – strain PAO1, LB-PBS medium, absorbance 600 nm, primary screen (AID 1176); details: P. aeruginosa PAO1 growth/biofilm, A600, 12 h; higher = more signal
# [6] = growth modulation of vineyard yeast isolate – strain RM11-1a, OD600, basal, 24 h, primary screen (AID 1177);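 also: cultures grown under basal conditions with no added stressor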; details: S. cerevisiae RM11-1a growth, OD600, 24 h; higher = more signal, called active from +8 up or from −8 down unless noted
# [7] = growth of efflux-deficient E. coli DRC39 – strain DRC39, OD650, 24 h, E. coli filamentation inducers, primary screen (AID 1178);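 also: growth measured as culture turbidity by optical density at 650 nm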; details: E. coli DRC39 acrAB; higher = more signal, called active from +8 up or from −8 down unless noted
# [8] = growth of efflux-deficient E. coli DRC39 – strain DRC39, OD650, 48 h, E. coli filamentation inducers, primary screen (AID 1179);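 also: screen aims at cell division blockers that make cells filament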; details: E. coli DRC39 delta-acrAB growth, higher = more signal, called active from +8 up or from −8 down unless noted
# [9] = viability profiling in RPMI8226 myeloma cells – cell-based, resazurin fluorescence, basal, 24 h, PK04 Diversity Set, profiling panel (AID 1180); details: higher = more signal; RPMI8226 viability, resazurin fluorescence, 24 h unless noted;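 also: RPMI8826 multiple myeloma cell line at 5000 cells per well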
# [10] = biological target: E3 ubiquitin-protein ligase XIAP (Homo sapiens) (UniProt P98170); test: small molecules binding XIAP protein – biophysical, small-molecule microarray, fluorescence 635 nm, primary screen (AID 1181); details: higher = more signal;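 also: score merges 667 nm emission and signal to noise over triplicate slides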
# [11] = tested on: XIP peptide (Xip251-270) binding; test: XIP fragment 251-270 binding compounds – biochemical, small-molecule microarray, fluorescence 635/667 nm, 0.1 µg/mL protein, primary screen (AID 1182); details: fluorescent protein binding, 635 nm; higher = more signal, called active from +8 up or from −8 down unless noted
# XIP peptide (Xip251-270) = test: compounds binding XIP fragment 251-270 – biochemical, small-molecule microarray, fluorescence 635/667 nm, 0.5 µg/mL protein, primary screen (AID 1183); details: fluorescence 635 nm, higher = more signal
# [12] = blood-stage malaria parasite viability loss – strain 3D7, DAPI fluorescence, 100 nL, primary screen (AID 1184);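 also: parasites grown inside human red blood cells in medium with human serum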; details: P. falciparum 3D7 growth, 3 d, higher = more signal
# [13] = biological target: Homeobox protein Hox-A13 (Mus musculus) (UniProt Q62424); test: disruptors of Hoxa13 oligonucleotide interaction – biochemical, fluorescence polarization, labeled oligonucleotide, primary screen (AID 1185); details: Hoxa13:DNA binding, 15 min; higher = more signal, called active from +8 up or from −8 down unless noted
# [14] = blockers of DNA damage checkpoint Chk1 activation – imaging, HeLa, hydroxyurea, phospho-Chk1 antibody, percent positive cells, primary screen (AID 1186); details: hydroxyurea-induced phospho-Chk1 immunofluorescence imaging, higher = more signal
# [15] = blockers of DNA damage checkpoint Chk1 activation – imaging, HeLa, hydroxyurea, phospho-Chk1 nuclear intensity, primary screen (AID 1187); details: hydroxyurea-induced phospho-Chk1 immunofluorescence imaging, higher = more signal
# [16] = biological target: Adenosylmethionine-8-amino-7-oxononanoate aminotransferase (Mycobacterium tuberculosis (strain ATCC 25618 / H37Rv)) (UniProt P9WQ81); test: inhibition of purified M. tuberculosis BioA – biochemical, plate reader, cherry-pick samples, dose response (AID 651683); details: purified M. tuberculosis BioA enzyme; series mostly up to 10 µM
# [17] = viability loss in HepG2 hepatoma cells – cell-based, cherry-picks, set 2, cytotoxicity control, dose response (AID 687002;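 active = a dose-response fit showing signal loss, with half-maximal concentration no higher than twice the top tested dose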); details: ATP luminescence (CellTiter-Glo), 48 h; series mostly up to 26 µM
# [18] = C. neoformans lysis by adenylate kinase leakage – AK release luminescence, cherry-picks, dose response (AID 687000;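 active = fitted dose curve reaches 40% lysis signal rise at or below the highest valid concentration tested for that sample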;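 also: luminescent detection of adenylate kinase leaking from lysed yeast; 0% = median neutral control signal and 100% = double that signal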); details: 4 h; series mostly up to 15 µM
# [19] = fungal growth arrest, C. neoformans – Alamar Blue, cherry-picks, dose response (AID 686998;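 active = falling signal with fitted half-maximal potency no higher than twice the top valid tested dose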); details: Cryptococcus neoformans growth, 24 h; series mostly up to 35 µM
# Homeobox protein Hox-A13 (Mus musculus), sequence (Q62424 whole entry, looked up): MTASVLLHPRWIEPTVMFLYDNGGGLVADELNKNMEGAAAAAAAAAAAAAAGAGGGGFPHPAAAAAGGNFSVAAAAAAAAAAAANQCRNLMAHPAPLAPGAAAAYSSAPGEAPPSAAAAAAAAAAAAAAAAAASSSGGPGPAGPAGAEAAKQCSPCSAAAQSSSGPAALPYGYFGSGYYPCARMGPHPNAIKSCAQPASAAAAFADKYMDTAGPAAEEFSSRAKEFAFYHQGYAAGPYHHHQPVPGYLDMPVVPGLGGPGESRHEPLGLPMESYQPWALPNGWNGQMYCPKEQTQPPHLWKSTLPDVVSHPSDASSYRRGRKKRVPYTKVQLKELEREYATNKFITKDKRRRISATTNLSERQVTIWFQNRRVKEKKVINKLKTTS
# Dihydroorotate dehydrogenase (quinone), mitochondrial (Plasmodium falciparum (isolate 3D7)), sequence (Q08210 whole entry, looked up): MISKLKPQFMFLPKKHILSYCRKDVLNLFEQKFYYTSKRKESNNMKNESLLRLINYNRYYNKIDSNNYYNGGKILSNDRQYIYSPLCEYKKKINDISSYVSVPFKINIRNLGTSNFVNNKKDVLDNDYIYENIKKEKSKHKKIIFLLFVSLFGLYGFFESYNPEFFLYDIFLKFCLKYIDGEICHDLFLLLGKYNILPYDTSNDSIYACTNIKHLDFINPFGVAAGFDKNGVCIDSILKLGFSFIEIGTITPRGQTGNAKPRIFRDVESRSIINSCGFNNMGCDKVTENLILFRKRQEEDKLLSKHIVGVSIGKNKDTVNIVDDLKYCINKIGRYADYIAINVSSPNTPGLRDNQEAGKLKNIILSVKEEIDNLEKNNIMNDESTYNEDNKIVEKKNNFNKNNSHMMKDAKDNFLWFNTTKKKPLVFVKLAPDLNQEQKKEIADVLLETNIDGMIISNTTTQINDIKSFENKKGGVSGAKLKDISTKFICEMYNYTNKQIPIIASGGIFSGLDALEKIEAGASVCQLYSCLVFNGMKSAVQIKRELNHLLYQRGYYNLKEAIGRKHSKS
# E3 ubiquitin-protein ligase XIAP (Homo sapiens), sequence (P98170 whole entry, looked up, the tested form may be a part): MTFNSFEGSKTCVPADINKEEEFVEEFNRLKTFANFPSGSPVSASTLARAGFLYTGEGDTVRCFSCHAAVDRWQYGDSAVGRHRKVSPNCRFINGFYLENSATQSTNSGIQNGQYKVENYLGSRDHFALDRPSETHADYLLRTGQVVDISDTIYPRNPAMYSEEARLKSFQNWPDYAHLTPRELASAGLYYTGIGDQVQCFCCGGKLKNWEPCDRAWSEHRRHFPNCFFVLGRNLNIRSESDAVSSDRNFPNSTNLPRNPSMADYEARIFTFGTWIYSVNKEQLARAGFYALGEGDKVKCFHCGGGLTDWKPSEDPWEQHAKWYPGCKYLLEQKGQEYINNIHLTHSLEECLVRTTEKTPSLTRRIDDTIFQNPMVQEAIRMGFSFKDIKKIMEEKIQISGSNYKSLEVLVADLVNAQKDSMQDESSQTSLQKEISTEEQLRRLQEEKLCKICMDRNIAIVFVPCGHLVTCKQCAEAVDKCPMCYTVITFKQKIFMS
# Adenosylmethionine-8-amino-7-oxononanoate aminotransferase (Mycobacterium tuberculosis (strain ATCC 25618 / H37Rv)), sequence (P9WQ81 whole entry, looked up): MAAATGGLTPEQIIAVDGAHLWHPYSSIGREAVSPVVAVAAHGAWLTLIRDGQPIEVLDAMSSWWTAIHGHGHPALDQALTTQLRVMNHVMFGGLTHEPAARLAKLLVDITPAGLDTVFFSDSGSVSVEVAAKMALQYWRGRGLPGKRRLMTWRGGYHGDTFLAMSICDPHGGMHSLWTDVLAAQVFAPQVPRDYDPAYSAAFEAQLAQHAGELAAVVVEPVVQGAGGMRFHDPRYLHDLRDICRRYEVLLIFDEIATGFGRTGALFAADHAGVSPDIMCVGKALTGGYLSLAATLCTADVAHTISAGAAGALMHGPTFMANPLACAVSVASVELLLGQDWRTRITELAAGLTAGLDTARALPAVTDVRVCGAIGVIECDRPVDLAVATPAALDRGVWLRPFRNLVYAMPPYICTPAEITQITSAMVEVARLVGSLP
compound,measurement,setting,value
COC(=O)[C@@]1(Cc2ccccc2)[C@H]2c3cc(C(=O)N(C)C)[nH]c3C[C@H]2CN1C(=O)c1ccccc1,z-score,[1],-0.154
same,z-score,[2],0.887 (inactive)
same,z-score,[3],-0.693 (inactive)
same,composite z-score,[4],-0.434 (inactive)
same,z-score,[5],0.0944 (inactive)
same,z-score,[6],0.439 (inactive)
same,z-score,[7],-0.513 (inactive)
same,z-score,[8],0.0889 (inactive)
same,z-score,[9],-0.57
same,composite z-score,[10],0.215
same,composite z-score,[11],0.665 (inactive)
same,composite z-score,XIP peptide (Xip251-270),-0.456
same,z-score,[12],0.747
same,z-score,[13],-3.47 (inactive)
same,z-score,[14],-0.493 (inactive)
same,z-score,[15],-0.73 (inactive)
Cc1ccc(NCc2nnc(SCC(=O)N3CCc4ccccc43)n2C)cc1,outcome,[16],inactive
CC[C@H](C)[C@@H]1NC(=O)CNC(=O)c2csc(n2)[C@H](C(C)(C)O)OC(=O)C(C)(C)[C@H](CCCC(C)(Cl)Cl)OC(=O)c2csc1n2,outcome,[17],inactive
CCOc1ccc(-n2c(SCC(N)=O)nc3c(c2=O)SCC3)cc1,outcome,[16],inactive
O=C(O)CSc1ncnc2scc(-c3ccc(Br)cc3)c12,outcome,[16],inactive
O=C(c1ccncc1)N1CC[C@@H]2[C@@H](CO)Nc3ccc(Br)cc3[C@@H]21,outcome,[16],inactive
CC(=O)OC1(C)CC(C)C(=O)C(C(O)CC2CC(=O)NC(=O)C2)C1 (stereo not given),outcome,[18],inactive
same,outcome,[17],inactive
CN1c2ccc(-c3cccc(F)c3)cc2[C@@H]2[C@@H](CCN2C(=O)c2ccncc2)[C@H]1CO,outcome,[16],inactive
CCCC[C@@H]1C[C@H]1[C@@H](NP(=O)(c1ccccc1)c1ccccc1)c1ccc(Cl)cc1,z-score,[1],1.46
same,z-score,[2],-1.14 (inactive)
same,z-score,[3],0.105 (inactive)
same,composite z-score,[4],-0.717 (inactive)
same,z-score,[5],0.122 (inactive)
same,z-score,[6],-0.357 (inactive)
same,z-score,[7],-0.429 (inactive)
same,z-score,[8],-0.363 (inactive)
same,z-score,[9],-0.0326
same,composite z-score,[10],0.0077
same,composite z-score,[11],0.156 (inactive)
same,composite z-score,XIP peptide (Xip251-270),-0.337
same,z-score,[12],0.0345
same,z-score,[13],-2.17 (inactive)
same,z-score,[14],0.368 (inactive)
same,z-score,[15],0.316 (inactive)
CCCC=C(CCC)[C@@H](NP(=O)(c1ccccc1)c1ccccc1)c1ccccc1,z-score,[1],2.47
same,z-score,[2],1.4 (inactive)
same,z-score,[3],1.16 (inactive)
same,composite z-score,[4],0.0585 (inactive)
same,z-score,[5],0.0944 (inactive)
same,z-score,[6],-0.903 (inactive)
same,z-score,[7],-0.486 (inactive)
same,z-score,[8],-0.236 (inactive)
same,z-score,[9],1.3
same,composite z-score,[10],0.0205
same,composite z-score,[11],0.147 (inactive)
same,composite z-score,XIP peptide (Xip251-270),0.158
same,z-score,[12],-0.81
same,z-score,[13],-1.64 (inactive)
same,z-score,[14],0.17 (inactive)
same,z-score,[15],0.404 (inactive)
COc1ccccc1-c1cc(C(F)(F)F)nc(S(=O)(=O)CCCC(=O)O)n1,outcome,[16],inactive
CC(Oc1cc2oc(=O)c3c(c2cc1Cl)CCC3)C(=O)NCc1cccnc1 (stereo not given),outcome,[16],inactive
O=c1[nH]c(CN2CC=C(c3ccccc3)CC2)nc2cc(C(F)(F)F)ccc12,outcome,[18],inactive
same,outcome,[17],inactive
CCOC(=O)[C@H]1CC=C2C(=O)Oc3ccccc3[C@@H]21,z-score,[1],0.867
same,z-score,[2],-10.4 (active)
same,z-score,[3],-0.848 (inactive)
same,composite z-score,[4],0.188 (inactive)
same,z-score,[5],0.381 (inactive)
same,z-score,[6],-1.43 (inactive)
same,z-score,[7],-0.475 (inactive)
same,z-score,[8],-1.11 (inactive)
same,z-score,[9],-0.575
same,composite z-score,[10],-0.0727
same,composite z-score,[11],0.23 (inactive)
same,composite z-score,XIP peptide (Xip251-270),0.637
same,z-score,[12],-0.654
same,z-score,[13],-2.72 (inactive)
same,z-score,[14],0.466 (inactive)
same,z-score,[15],0.0685 (inactive)
Cc1ccc(S(=O)(=O)N(C)C)cc1NC(=O)CSc1nncs1,outcome,[16],inactive
O=C(C[C@H]1C[C@H]2c3cc(NC(=O)c4cccnc4)ccc3O[C@H]2[C@H](CO)O1)NCc1ccccn1,outcome,[16],inactive
CC1N(P(=O)(c2ccccc2)c2ccccc2)CC(O)(c2ccccc2)CC12CC2 (stereo not given),z-score,[1],-0.964 and 0.138
same,z-score,[2],2.47 (inactive) and 0.135 (inactive)
same,z-score,[3],-1.13 (inactive) and -0.22 (inactive)
same,composite z-score,[4],0.296 (inactive) and -0.264 (inactive)
same,z-score,[5],0.495 (inactive) and 0.178 (inactive)
same,z-score,[6],1.23 (inactive) and -0.154 (inactive)
same,z-score,[7],-0.611 (inactive) and -0.406 (inactive)
same,z-score,[8],0.0506 (inactive) and -0.0402 (inactive)
same,z-score,[9],-1.54 and 0.553
same,composite z-score,[10],-0.193 and -0.25
same,composite z-score,[11],0.51 (inactive) and -0.0366 (inactive)
same,composite z-score,XIP peptide (Xip251-270),0.547 and 0.382
same,z-score,[12],0.2 and -0.527
same,z-score,[13],-3.23 (inactive) and -3.55 (inactive)
same,z-score,[14],0.694 (inactive) and 0.475 (inactive)
same,z-score,[15],0.608 (inactive) and 0.341 (inactive)
Cc1c(OC(C)C(=O)NCC2CCC(C(=O)O)CC2)ccc2c1oc(=O)c1ccccc12 (stereo not given),outcome,[16],inactive
C[C@@H]1CN([C@@H](C)CO)C(=O)CCCn2nncc2CO[C@H]1CN(C)C(=O)Oc1cccc2ccccc12,outcome,[19],inactive
same,outcome,[17],inactive
CN1CCC(c2ccc(CO)cc2)=CC1C1CC1 (stereo not given),z-score,[1],-0.777
same,z-score,[2],0.574 (inactive)
same,z-score,[3],-0.55 (inactive)
same,composite z-score,[4],-0.54 (inactive)
same,z-score,[5],-0.247 (inactive)
same,z-score,[6],-0.123 (inactive)
same,z-score,[7],0.501 (inactive)
same,z-score,[8],0.389 (inactive)
same,z-score,[9],-0.869
same,composite z-score,[10],0.284
same,composite z-score,[11],-0.809 (inactive)
same,composite z-score,XIP peptide (Xip251-270),0.005
same,z-score,[12],-0.0622
same,z-score,[13],-1.39 (inactive)
same,z-score,[14],0.738 (inactive)
same,z-score,[15],0.657 (inactive)
O=C(CN1C(=O)/C(=C/c2cccc(Br)c2)SC1=S)Nc1cccnc1,outcome,[16],inactive
COc1cc2c(cc1O)C=[N+](C)CC2,z-score,[1],-0.365
same,z-score,[2],0.248 (inactive)
same,z-score,[3],-0.765 (inactive)
same,composite z-score,[4],-1.7 (inactive)
same,z-score,[5],0.158 (inactive)
same,z-score,[6],-0.756 (inactive)
same,z-score,[7],0.313 (inactive)
same,z-score,[8],1.42 (inactive)
same,z-score,[9],-0.383
same,composite z-score,[10],0.0613
same,composite z-score,[11],-1.21 (inactive)
same,composite z-score,XIP peptide (Xip251-270),-0.417
same,z-score,[12],-0.0765
same,z-score,[13],-2.14 (inactive)
same,z-score,[14],-0.663 (inactive)
same,z-score,[15],-0.875 (inactive)
Nc1cc(C(=O)O)ccc1Nc1ccccc1,outcome,[16],inactive
N#Cc1ccc(-c2ccc3c(c2)[C@@H]2[C@@H](CCN2C(=O)c2ccc(F)cc2)[C@@H](CO)N3)cc1,outcome,[16],inactive
C[C@H]1CN([C@@H](C)CO)C(=O)CCCn2nncc2CO[C@H]1CN(C)C(=O)Oc1cccc2ccccc12,outcome,[19],inactive
same,outcome,[18],inactive
same,outcome,[17],inactive

# From PubChem BioAssay
